Bioassay records: PubChem BioAssay, National Center for Advancing Translational Sciences (NCATS)
This is one part of a sample in which hits are shown more often than they occur.
Integrin act MD: qHTS for Activators of Integrin-Mediated Alleviation for Muscular Dystrophy; Potency, µM (top dose mostly 38.3 µM), usual class: activators; alpha7betagal myoblasts, beta-gal FDG fluorescence, 48 h; 350,000 compounds, 0.064% hits; AID 624291, 2012; further: nearly all actives have a fitted effect of over 60% in size
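alpha7betagal+/- myoblasts (passage 13, 250/well) treated 48 h at 37C with compounds at 1:260 dilution of DMSO stock. Lysed, then beta-galactosidase activity read as FDG fluorescence (ex 480/em 540) after 30 min, with pre-read for autofluorescence.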
Apoferritin bind: qHTS Assay for Identification of Novel General Anesthetics; Ferritin light chain (Equus caballus), P02791; AID 485281, 2010; 350,000 compounds, 0.074% hits; apoferritin/1-aminoanthracene competitive binding, fluorescence; Potency, µM (doses to about 77.5 µM), actives largely listed as inhibitors; further: nearly all actives have a fitted effect of over 20% in size
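In PBS, apoferritin at 10 uM is loaded with 1-AMA from a 50% saturated solution. After 10 min of compound exposure at ambient temperature, reduced 535 nm fluorescence indicates probe displacement.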
ClpP mod: qHTS Assay for Activators of ClpP; purified B. subtilis ClpP, FRET peptide cleavage, 20 min; Potency, µM (highest dose often 57.5 µM); 340,000 compounds, 1.9% hits; active means well fitted falling curve with a large enough effect; inconclusive means small, poorly fitted or top-dose-only effect; inactive means no such curve, though single readings can be large or run the other way; further: the source files actives as falling curves though it sought activators and does not explain the sign; nearly all actives have a fitted effect of over 65% in size
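FRET quenching reversal measured ClpP activation: 10 microg/mL B. subtilis ClpP at pH 8 with the FRET-FV decapeptide, read at 430 nm after 320 nm excitation. The 20-min minus 0-min signal was scaled between DMSO/no-enzyme wells and ADEP (5.8 microM final).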
N370S GC: qHTS Assay for Inhibitors and Activators of N370S glucocerebrosidase as a Potential Chaperone Treatment of Gaucher Disease. 330,000 compounds, 0.092% hits. AID 2101, 2009. Potency, µM (series often up to 59.4 µM), most hits filed as inhibitors. N370S GC spleen homogenate, 4MU-glucoside fluorescence
CBFb-RUNX1 inh: qHTS Assay for Compounds Blocking the Interaction Between CBF-beta and RUNX1 for the Treatment of Acute Myeloid Leukemia | Runt-related transcription factor 1 (Homo sapiens) + Core-binding factor subunit beta … | AlphaScreen CBFb-His/RUNX1-biotin binding, biochemical | Potency, µM (highest dose often 59.8 µM), most hits filed as inhibitors | 230,000 tested, under 10 active
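His-tagged CBF-beta and biotinylated RUNX1 (30 nM each) were premixed 20 min at room temperature, exposed to compound for 15 min, then given nickel-chelate and streptavidin AlphaScreen beads (50 ng each). After 90 min, AlphaScreen signal was read.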
GRP78 ERSR act: qHTS for Inducers of the Endoplasmic Reticulum Stress Response (ERSR) in Human Glioma: qHTS; U87-MG GRP78 promoter luciferase reporter, 16 h; Potency, µM, usual class: activators; 420,000 compounds, 0.02% hits; AID 602332, 2012; further: series mostly up to about 76 µM; nearly all actives have a fitted effect of over 35% in size
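Stably transfected U87-MG human glioma cells carrying a GRP78-based luminescent sensor were seeded at 1000 cells/well, pin-dosed with compounds and incubated 16 h. Luciferase reagent was then added, and end-point luminescence was read after 10 min at room temperature.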
A number is an active result; i = inactive; ? = inconclusive; nt = not tested or not shown; [ ] = remark or other dose. Unless noted, the call rests on the fitted dose curve; in most records, active means well fitted curve in the direction sought with a large enough effect; inconclusive means small, poorly fitted or top-dose-only effect, or another doubt; inactive means no such curve, though single readings can be large; an effect the other way counts as inactive or inconclusive.

SMILES | Integrin act MD | Apoferritin bind | ClpP mod | N370S GC | CBFb-RUNX1 inh | GRP78 ERSR act
CCc1ccc(-c2nc(SCC(=O)NCC3CCCO3)c(-c3ccc(C)cc3)[nH]2)cc1 (stereo not drawn) | nt | i | 32µM | nt | nt | i
COc1ccc(S(=O)(=O)c2ccc(OC)c(OC)c2)cc1OC | i | i | 31.6µM | i | i | i
O=c1nc2c(-c3ccccc3F)n[nH]n2c2ccccc12 | i | i | 28.2µM | i | i | i
COc1cc(NC(=O)CSCc2cnn(-c3ccccc3)c2-n2cccc2)cc(OC)c1 | i | i | i | i | i | i
Cc1ccc(/C=C/c2ccc(=O)n(Cc3ccccc3Cl)n2)cc1 | i | i | 28µM | i | ? | i
CN(C)c1ccc(/C=C2\C=Cc3ccccc32)c(Cl)c1 | nt | nt | i | nt | nt | i
CCCCc1oc2ccc(NS(C)(=O)=O)cc2c1C(=O)c1ccc(OCCCN(CCCC)CCCC)cc1 | nt | nt | nt | nt | nt | i
CSc1nnc2c(=O)[nH]c(=O)n(C)c2n1 | ? | nt | nt | nt | nt | i
CCCCCC1CCC(c2ccc(C(N)=O)cc2)CC1 (stereo not drawn) | i | i | i | i | i | i
Cc1ccc2nc(-c3ccc(NC(=O)CN(c4ccccc4C)S(C)(=O)=O)cc3)sc2c1 | i | i | 25µM | i | i | i
CC(=O)N1CCC[C@H]1C(=O)NCC1Cc2cc(-c3cccc(OC(F)(F)F)c3)ccc2O1 (stereo partly drawn) | nt | nt | nt | nt | nt | i
O=C(OC[C@@H]1CCCN2CCCC[C@H]12)c1cc2ccccc2oc1=O | i | i | 25µM | i | i | i
CCOC(=O)CNc1c(-c2ccc(Cl)cc2)nc2cnccn12 | i | i | 28µM | i | i | i
Cn1ccc(C(=O)NCC2CCC3(CCN(Cc4cc(F)cc(F)c4)CC3)O2)n1 (stereo not drawn) | nt | nt | nt | nt | nt | i
COc1ccc2[nH]c(C(=O)O)c(CCN3C(=O)c4ccc(C(=O)O)cc4C3=O)c2c1 | i | i | i | i | nt | i
COC(CNC(=O)c1cnn2c(C)c(Cc3ccccc3)c(C)nc12)OC | i | i | i | ? | i | i
COc1cc(OC)c(OC)cc1/C=N/NC(=O)CC1C(=O)NN=C1C (stereo not drawn) | i | i | 28.2µM | i | i | i
COc1ccc(C2=CC(c3cccc(C)c3)n3nnnc3N2)cc1 (stereo not drawn) | nt | i | 31.6µM | nt | nt | i
CCNC(=S)N(CCc1cccc(C)c1)Cc1cc2cc(OC)c(OC)cc2[nH]c1=O | i | i | 18µM | i | i | i
Nc1[nH]nc2nc(-c3ccccc3)[nH]c(=O)c12 | i | i | i | i | i | i
O=C1CCC[C@@H]2CC(N(Cc3cc4ccccc4s3)c3ccccc3)C[C@@H]3CCN1[C@H]23 (stereo partly drawn) | nt | nt | i | nt | nt | i
COC(=O)[C@@H]1CCCN1C(=O)c1cc(NC(=O)C2CCC2)c2c(c1)nc(-c1ccncc1)n2C | nt | nt | nt | nt | nt | i
COc1cccc(/C=C/c2onc(C)c2S(=O)(=O)N2CCC(C(=O)N3CCC(C)CC3)CC2)c1 | nt | i | 32µM | nt | nt | i
O=C(NCc1ccco1)c1ccc(-c2ccc(F)c(F)c2)c2ccoc12 | nt | nt | 35µM | nt | nt | i
O=C(Cn1nc(Cl)nc1Cl)c1cc2ccccc2oc1=O | i | i | 28µM | i | i | i
SMILES | Integrin act MD | Apoferritin bind | ClpP mod | N370S GC | CBFb-RUNX1 inh | GRP78 ERSR act
Cc1nnc2c3ccccc3nc(Nc3ccccc3C(=O)O)n12 | nt | i | 16µM | nt | nt | i
O=C(NN=C1C2CC3CC(C2)CC1C3)c1ccncc1 | i | i | i | i | i | i
CNC(=O)Cn1c(C)cc(=O)c2cccc(OC)c21 | ? | i | i | i | i | i
Clc1ccc(CNCCCSc2ncccn2)cc1 | i | i | nt | i | nt | i
CSc1ccc2c(c1)[C@H](N1CCN(C)CC1)Cc1ccccc1S2 | nt | i | nt | 13µM | i | i
O=C(NCc1ccccc1)c1ccc(-c2ccc(F)c(F)c2)c2ccoc12 | nt | nt | i | nt | nt | i
COc1ccc2c(COC(=O)[C@@H]3CCCN3S(=O)(=O)c3ccc(Cl)cc3)cc(=O)oc2c1 | i | nt | 25.1µM | i | nt | i
